# Measurements published in the supplement of paper PMC6555819.
# Tests used:
# Assay in all cases: PBM binding z-score (relative to random genomic background probes); higher = stronger binding; sequences stand for … in GC…GCGATTGACAGCGTAGAATGAAGG
# [1] = system: PPARg:RXRa DBDmut IVT, anti-RXR (DBD mutation: RXRa K156A/R161A, NR concentration 270 nM, RXRa partner concentration 90 nM)
# In short: (§1)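 Custom Agilent 4×180K protein-binding microarrays carried double-stranded probes, each with a 34-nt variable region. These regions held direct-repeat seeds, single-nucleotide variants, half-site ablations and random human genomic background sequences. Ligand-free nuclear receptor dimers were incubated on the arrays for 1 h, antibodies against each partner (one per run) detected binding, and scanned fluorescence was regression-normalized. Binding z-scores take the random background probes as reference.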
# [2] = system: PPARg:RXRa IVT, anti-PPARg (NR concentration 270 nM, RXRa partner concentration 90 nM)
# In short: as §1
# [3] = system: PPARg DBDmut IVT, anti-PPARg (DBD mutation: PPARg1 K132A/R137A, NR concentration 270 nM)
# In short: as §1
# [4] = system: PPARg homodimer (NR concentration 180 nM)
# In short: as §1
# [5] = system: PXR:RXRa (NR concentration 270 nM, RXRa partner concentration 90 nM)
# In short: as §1
# [6] = system: PXR homodimer (NR concentration 270 nM)
# In short: as §1
# [7] = system: RARa:RXR (NR concentration 270 nM, RXRa partner concentration 90 nM)
# In short: as §1
# [8] = system: RARa homodimer (NR concentration 270 nM)
# In short: as §1
# [9] = system: RARb:RXRa (NR concentration 270 nM, RXRa partner concentration 90 nM)
# In short: as §1
# [10] = system: RARb homodimer (NR concentration 270 nM)
# In short: as §1
# [11] = system: RARg:RXRa (NR concentration 270 nM, RXRa partner concentration 90 nM)
# In short: as §1
# [12] = system: RARg homodimer (NR concentration 270 nM)
# In short: as §1
# [13] = system: RXRa DBDmut IVT, anti-RXR (DBD mutation: RXRa K156A/R161A, NR concentration 90 nM)
# In short: as §1
# [14] = system: RXRa homodimer (NR concentration 180 nM)
# In short: as §1
# [15] = system: THRa:RXRa (NR concentration 90 nM, RXRa partner concentration 90 nM)
# In short: as §1
# [16] = system: THRa homodimer (NR concentration 90 nM)
# In short: as §1
# [17] = system: VDR homodimer (NR concentration 270 nM)
# In short: as §1
Sequence,PBM binding z-score [1],PBM binding z-score [2],PBM binding z-score [3],PBM binding z-score [4],PBM binding z-score [5],PBM binding z-score [6],PBM binding z-score [7],PBM binding z-score [8],PBM binding z-score [9],PBM binding z-score [10],PBM binding z-score [11],PBM binding z-score [12],PBM binding z-score [13],PBM binding z-score [14],PBM binding z-score [15],PBM binding z-score [16],PBM binding z-score [17]
CGAACTCGGTCACCAGGACAGTGAAGAGGTTGGA,4.23,3.87,-0.647,0.233,0.0316,-0.302,0.493,-0.227,2.69,1.97,2.47,3.48,0.319,1.01,1.86,0.326,0.21
ATATGTAGGTTAGGGTCATTCACAAAGTAGGGAA,6.56,6.82,1.75,2.3,4.57,2.17,4.83,2.07,3.49,3.69,3.98,3.1,2.7,5.07,4.38,2.96,3.86
CGAAATAGGTCAAAGGACAGTGAAAGGCGACGTA,7.36,7.35,0.994,2.41,2.34,-0.0747,3.92,0.491,4.49,3.4,4.97,5.11,1.3,4.58,2.4,-0.113,0.355
CGAACTACGTCACCAGGACAGTGAAGAGGTTGGA,0.112,0.232,-0.216,0.245,-0.245,-0.301,0.0876,-0.285,-0.125,0.196,0.119,0.277,-0.206,0.256,1.27,0.657,0.0213
CGAACTACGTCAAAGGACAGTGAAAGGCGACGTA,-0.332,-0.152,-0.567,-0.204,-0.445,-0.202,-0.353,-0.431,1.14,0.995,0.411,0.951,-0.164,0.202,0.0886,-0.314,-0.351
CGAACTAGGTCCCCAGGACAGTGAAGAGGTTGGA,3.03,2.5,-1.06,-0.774,-0.741,-0.316,-0.649,-0.996,0.0236,-0.127,-0.281,-0.0988,-0.51,-0.31,0.965,0.258,-0.533
ATATGTAGGTTAGGGTCATACAGAAAGTAGGGAA,6.63,6.88,2.42,2.62,4.21,1.46,5.03,1.3,3.53,3.48,4.25,3.47,2.26,5.6,4.1,3.09,3.03
CGAACTTGGTCAAAGGACAGTGAAAGGCGACGTA,0.58,1.75,-0.436,0.499,-0.152,-0.326,0.232,-0.498,1.83,1.3,1.24,1.69,-0.0652,0.736,0.657,-0.391,-0.0452
CAAACTAGGTCAAAGGACAGTGAAAGGCGACGTA,8,8.6,4.51,2.88,1.45,0.371,2.48,0.774,3.99,2.87,3.97,4.47,1.68,2.86,2.78,0.733,0.509
CGAACTAGCTCAAAGGACAGTGAAAGGCGACGTA,-0.134,-0.285,-0.415,0.163,-0.639,-0.457,-0.276,0.225,0.694,0.955,0.138,0.6,-0.347,-0.119,0.0409,-0.622,-0.00865
CGAACTAGGTCAATGGACAGTGAAAGGCGACGTA,7.65,7.92,4.35,2.53,0.477,-0.177,1.18,0.235,3.51,2.45,3.17,4.17,1.14,2.14,1.93,-0.00999,0.0508
ATATGTGGGTTAGGGTCATTCAGAAAGTAGGGAA,6.19,6.44,2.69,4.09,5.1,3.66,5.02,3.33,3.45,3.67,4.16,3.23,2.95,5.55,4.42,4.11,4.92
CGAACCAGGTCAAAGGACAGTGAAAGGCGACGTA,4.57,5.82,0.805,1.1,2.07,0.537,2.82,0.116,3.86,2.94,4.32,4.33,2.36,3.81,3.21,1.24,1.15
ATATGTAGGTTAGGGCCATTCAGAAAGTAGGGAA,6.52,5.91,1.97,1.54,0.501,0.512,0.535,0.865,1.35,1.13,0.818,0.94,0.769,0.668,1.47,0.811,0.685
CGAACTAGGTCACCAGGCCAGTGAAGAGGTTGGA,8.23,8.8,0.89,2.25,1.18,-0.53,2.73,-0.334,4.22,3.33,4.61,5.11,1.05,3.21,2.98,0.969,0.372
ATATGTAGGTTAGGATCATTCAGAAAGTAGGGAA,6.17,6.13,1.84,1.69,0.594,0.622,0.758,1.36,0.759,0.531,0.593,0.675,0.541,1.01,0.577,0.347,0.616
CTAACTAGGTCAAAGGACAGTGAAAGGCGACGTA,8.56,8.84,1.86,1.28,1.19,-0.0818,2.41,0.599,4.07,3.08,4.05,4.84,1.68,2.97,2.58,0.419,0.409
CCAACTAGGTCACCAGGACAGTGAAGAGGTTGGA,7.98,8.26,1.95,2.72,1.52,0.124,2.69,1.44,4.36,3.74,4.53,5.37,1.24,3.51,3.37,1.89,0.883
CGAACTAGGGCAAAGGACAGTGAAAGGCGACGTA,7.08,6.68,0.104,0.584,-0.478,-0.625,-0.393,-0.727,2,1.44,1.1,1.87,0.227,-0.0436,0.0548,-0.953,-0.515
CGAACTAGGTCAAAGGCCAGTGAAAGGCGACGTA,7.82,8.38,0.408,1.42,1.79,-0.54,3.18,-0.426,3.87,3.16,4.37,4.81,1.49,3.62,2.42,0.00822,-0.206
ATATGTAGGTTAGGGTCATTCCGAAAGTAGGGAA,6.18,6.86,1.28,2.67,4.29,1.79,4.8,1.82,3.43,3.13,3.89,2.85,2.61,5.22,4.18,3.01,3.59
ATCTGTAGGTTAGGGTCATTCAGAAAGTAGGGAA,2.86,3.74,2.08,3.23,4.42,2.1,5.21,2.2,3.58,3.65,4.2,3.96,2.35,5.32,4.19,3.53,4.36
CGAACTAGGTTAAAGGACAGTGAAAGGCGACGTA,6.46,6.45,0.461,1.11,-0.281,-0.159,0.0562,-0.221,1.72,1.34,1,1.38,-0.1,0.702,0.788,-0.308,-0.464
ATATGTAAGTTAGGGTCATTCAGAAAGTAGGGAA,1.38,2.41,1.73,2.2,4.63,1.59,5.07,1.77,3.23,3.04,4,3.02,2.47,5.33,4.05,2.85,3.96
CGAACTAGGTCAAAGGACAGTGAAAGGCGACGTA,7.94,8.4,3.54,2.15,1.21,-0.123,2.12,-0.0827,3.99,2.83,3.94,4.27,1.3,3.33,2.58,0.464,0.47
CGAACTAGGTCTCCAGGACAGTGAAGAGGTTGGA,4.77,4.03,-0.626,0.0186,-0.409,-0.39,-0.238,-0.356,0.216,-0.111,-0.0715,0.188,-0.342,-0.062,1.11,0.505,-0.34
CGAACTAGGTCACCAGGACAGTAAAGAGGTTGGA,8.12,8.87,5.2,2.63,1.66,0.231,2.62,0.29,4.12,3.58,4.57,5.2,1.79,3.38,3.29,1.86,0.977
